TMEM16A inh: mouse TMEM16A channel inhibition, primary screen | Q8BHY3 | HEK293 TMEM16A/YFP iodide influx fluorescence, ionomycin | normalized B-score (activity score, 25-100; higher = stronger inhibition) at 10 µM | actives 1.2% (n = 310,000);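 active = ratio plate-corrected score three or more library SD toward inhibition, starting fluorescence score within five deviations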;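 note: score derived from kinetic fluorescence span divided by baseline fluorescence per well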
ANO1 activ: mouse TMEM16A channel activation, primary screen. actives 0.3% (n = 340,000). HEK293 TMEM16A/YFP-H148Q/I152L, iodide quench fluorescence; stronger effect = lower value. B-score at 10 µM. AID 623877. Q8BHY3;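 active = fluorescence-ratio B-score plate-corrected deviation score at least 3 library SD below zero, with starting fluorescence score within 5 deviations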;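 note: channel opened by trigger with iodide after compound preincubation; score built on the fluorescence ratio of max minus min over baseline; more negative score means more quench and so TMEM16A activation or potentiation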
GRK2 aptamer HTS: inhibitors of human GRK2 displacing RNA aptamer; inhibition of aptamer binding, % at 10 µM; actives 0.59% (n = 330,000); bead flow cytometry, FAM-aptamer displacement from GRK2; P25098;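 active = inhibition of aptamer binding above 40%, roughly 3 SD of noise, on plates passing a quality check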;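 note: median bead fluorescence of bound FAM aptamer so fluorescent compounds give negative values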
NOD2 RIPK2 PPI: inhibitors of human NOD2-RIPK2 interaction; CHO BLA complementation NOD2-RIPK2, CCF4 ratio; O43353; actives 0.38% (n = 360,000); AID 624267; inhibition, % at 4.98 µM; in the data active = inhibition above about 21%
TLR9-MyD88 inh: blocks human TLR9 binding to MyD88; CHO BLA complementation TLR9-MyD88, CCF4 FRET ratio; actives 0.21% (n = 340,000); Q9NR96+Q99836; inhibition, % at 4.98 µM;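 active = inhibition above the mean over all tested compounds plus 3 SD, cut at about 21% in these data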
TLR4-MyD88 BLA: TLR4-MyD88 interaction inhibition in cells. HeLa CL3-4 TLR4/MyD88 BLA complementation, FRET ratio. inhibition, % at 8.4 µM. actives 0.18% (n = 200,000). AID 861; in the data active = inhibition above about 25%
Target sequence (O00206 whole entry, looked up): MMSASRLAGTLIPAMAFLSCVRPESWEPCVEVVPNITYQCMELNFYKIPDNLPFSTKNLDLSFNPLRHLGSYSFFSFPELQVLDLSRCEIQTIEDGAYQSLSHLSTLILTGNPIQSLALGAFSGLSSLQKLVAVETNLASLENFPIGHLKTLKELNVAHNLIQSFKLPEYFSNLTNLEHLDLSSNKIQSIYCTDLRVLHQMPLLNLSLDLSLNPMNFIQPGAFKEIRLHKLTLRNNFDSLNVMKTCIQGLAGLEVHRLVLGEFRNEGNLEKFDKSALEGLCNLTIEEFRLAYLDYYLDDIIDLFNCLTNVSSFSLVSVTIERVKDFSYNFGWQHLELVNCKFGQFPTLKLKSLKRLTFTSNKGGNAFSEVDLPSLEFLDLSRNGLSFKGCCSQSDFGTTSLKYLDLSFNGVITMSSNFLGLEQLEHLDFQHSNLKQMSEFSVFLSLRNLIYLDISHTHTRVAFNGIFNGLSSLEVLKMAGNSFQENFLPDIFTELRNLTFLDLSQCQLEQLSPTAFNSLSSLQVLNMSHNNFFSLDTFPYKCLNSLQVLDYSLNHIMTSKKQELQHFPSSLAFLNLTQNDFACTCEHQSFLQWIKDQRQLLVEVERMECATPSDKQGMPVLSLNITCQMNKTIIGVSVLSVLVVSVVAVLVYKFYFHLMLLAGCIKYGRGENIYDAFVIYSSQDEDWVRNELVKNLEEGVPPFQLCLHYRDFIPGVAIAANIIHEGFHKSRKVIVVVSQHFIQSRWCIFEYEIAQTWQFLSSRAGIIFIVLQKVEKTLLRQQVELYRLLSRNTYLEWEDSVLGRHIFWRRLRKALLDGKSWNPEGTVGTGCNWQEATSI
Target sequence (Q99836 whole entry, looked up): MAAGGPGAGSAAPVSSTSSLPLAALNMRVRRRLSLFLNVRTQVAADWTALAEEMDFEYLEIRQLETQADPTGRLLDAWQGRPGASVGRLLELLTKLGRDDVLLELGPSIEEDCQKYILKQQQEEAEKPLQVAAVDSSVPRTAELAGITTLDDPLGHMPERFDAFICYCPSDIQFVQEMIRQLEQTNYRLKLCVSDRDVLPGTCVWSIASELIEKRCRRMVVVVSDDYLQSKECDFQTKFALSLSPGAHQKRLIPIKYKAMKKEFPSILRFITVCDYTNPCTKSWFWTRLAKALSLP
GRK2 inh confirm: human GRK2 inhibition confirmation, cherry pick 1 | shares compounds with GRK2 aptamer HTS | bead-bound GRK2, FAM-aptamer displacement, flow cytometry | aptamer displacement, % at 10 µM | actives 4% (n = 2,000) | AID 504451;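 active = aptamer displacement above 40%, near three times the noise of non-fluorescent compounds, on plates passing quality checks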;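 note: negative values mostly reflect intrinsic compound fluorescence rather than true enhancement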
Aptamer quench: fluorescent aptamer quenching in GRK2 counter-screen dose response. fluorescence change (kMESF span), kMESF (test concentration not listed). Fluorescent RNA aptamer beads, flow cytometry; stronger effect = higher value. shares compounds with GRK2 aptamer HTS. 110 tested, under 10 active;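 active = compounds whose bead fluorescence drops by more than 37 kMESF across the dose range, marking them as dye quenchers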
FAM quench CP1: aptamer fluorescence quenching in GRK2 counter-screen. shares compounds with GRK2 aptamer HTS. fluorescence response (% of DMSO), % at 10 µM. Carboxyfluorescein RNA aptamer on beads, flow cytometry quenching; stronger effect = lower value. 2,000 tested, under 10 active. AID 504580;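 active = compounds that quench the bead-bound fluorescent RNA probe, cutting fluorescence to under half of the solvent control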;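 note: counterscreen run without GRK2 so only probe quenching by compound is measured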
GRK2 CP2: human GRK2 inhibition confirmation, cherry pick 2; shares compounds with GRK2 aptamer HTS; bead-bound GRK2, FAM-aptamer displacement, flow cytometry; inhibition of aptamer binding, % at 10 µM; 360 tested, under 10 active; AID 504782;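 active = inhibition of aptamer binding above 40%, about triple the noise seen with nonglowing compounds, on plates passing quality control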;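 note: negative values mostly come from compounds that fluoresce themselves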
FAM quench SP: counter-screen for GRK2 binding hits: quenchers of fluorescent RNA aptamer; shares compounds with GRK2 aptamer HTS; carboxyfluorescein RNA aptamer beads, flow cytometry quenching; stronger effect = lower value; fluorescence response vs DMSO, % at 10 µM; 360 tested, under 10 active;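 active = response vs DMSO under 50%, meaning signal dropped by over half, treated as fluorescence quencher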;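 note: labelled aptamer on streptavidin beads without GRK2 as a quench counter-screen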
A number is an active result. This is a sample that favours compounds with a hit; in the whole collection about 2.2% have one here.

Results for C#CCN(C[C@@H]1[C@@H](OC(=O)NCc2ccccc2)[C@@H](OC(=O)NCc2ccccc2)CN(C(=O)OC(C)C)N1C(=O)OC(C)C)S(=O)(=O)c1ccc(C)cc1 ?
NOD2 RIPK2 PPI: inactive; TLR9-MyD88 inh: inactive

How did CC(=O)c1cccc(NC(=O)CCS(=O)(=O)c2cccc3nonc23)c1 do in these assays?
TMEM16A inh: inactive; ANO1 activ: inactive; GRK2 aptamer HTS: inactive; NOD2 RIPK2 PPI: inactive; TLR9-MyD88 inh: inactive; TLR4-MyD88 BLA: inactive; GRK2 CP2: inactive; FAM quench SP: inactive

How did O=S(=O)(N/N=C1/CCCc2ccccc21)c1ccc(Br)cc1 do in these assays?
TMEM16A inh: inactive; ANO1 activ: inactive; GRK2 aptamer HTS: inactive; NOD2 RIPK2 PPI: inactive; TLR9-MyD88 inh: inactive; TLR4-MyD88 BLA: inactive

What do the screens show for `Cc1ccc2c(c1)C(c1ccc(N3CCOCC3)cc1)=NNC(c1cccs1)=N2`?
TMEM16A inh: inactive; ANO1 activ: inactive; GRK2 aptamer HTS: 100; NOD2 RIPK2 PPI: inactive; TLR9-MyD88 inh: inactive; TLR4-MyD88 BLA: inactive; GRK2 inh confirm: inactive; FAM quench CP1: inactive

What do the screens show for `C[C@H]1CN([C@@H](C)CO)C(=O)CCCn2cc(nn2)CO[C@@H]1CN(C)C(=O)Nc1ccccc1C(F)(F)F`?
NOD2 RIPK2 PPI: inactive; TLR9-MyD88 inh: inactive

How did O=C(Nc1c2c(nn1-c1cccc(Cl)c1)CS(=O)(=O)C2)c1ccco1 do in these assays?
TMEM16A inh: inactive; ANO1 activ: inactive; GRK2 aptamer HTS: inactive; NOD2 RIPK2 PPI: inactive; TLR9-MyD88 inh: inactive

How did Cc1ccc(NC(=O)COCC(=O)Nc2ccc(F)cc2)cc1 do in these assays?
TMEM16A inh: inactive; ANO1 activ: inactive; GRK2 aptamer HTS: inactive; NOD2 RIPK2 PPI: inactive; TLR9-MyD88 inh: inactive

How did CC(C(=O)OCC(=O)N1CCN(c2ccccc2)CC1)N1C(=O)c2ccccc2C1=O (stereo unspecified) do in these assays?
ANO1 activ: inactive; GRK2 aptamer HTS: inactive; NOD2 RIPK2 PPI: inactive; TLR9-MyD88 inh: inactive; GRK2 inh confirm: inactive; FAM quench CP1: inactive

Results for CCn1c(SC(C)C(=O)O)nc2sc3c(c2c1=O)CCC3 (stereo unspecified) ?
TMEM16A inh: inactive; ANO1 activ: inactive; GRK2 aptamer HTS: 68; NOD2 RIPK2 PPI: inactive; TLR9-MyD88 inh: inactive; TLR4-MyD88 BLA: inactive; GRK2 inh confirm: inactive; FAM quench CP1: inactive; GRK2 CP2: inactive; FAM quench SP: inactive

How did C=C(C)C(=O)N1CC2(CC(c3cccc(NC(=O)/C=C\C=C/C)c3)=NO2)C[C@H]1C(N)=O (stereo partly specified) do in these assays?
TMEM16A inh: inactive; ANO1 activ: inactive; GRK2 aptamer HTS: inactive; NOD2 RIPK2 PPI: inactive; TLR9-MyD88 inh: inactive

What do the screens show for `CCOC(=O)c1c(-c2cccs2)csc1NC(C)=O`?
TMEM16A inh: inactive; ANO1 activ: inactive; GRK2 aptamer HTS: inactive; NOD2 RIPK2 PPI: inactive; TLR9-MyD88 inh: inactive; TLR4-MyD88 BLA: inactive

How did C=C(C)C(=O)Nc1cccc(C2=NOC3(C2)C[C@@H](C(N)=O)N(C(=O)c2ccc(Cl)cc2)C3)c1 (stereo partly specified) do in these assays?
TMEM16A inh: inactive; GRK2 aptamer HTS: 97; GRK2 inh confirm: 92; Aptamer quench: inactive; FAM quench CP1: inactive

What do the screens show for `CS(=O)(=O)c1ccc(C(=O)Nc2ccc(N3CCOCC3)cc2)c(Cl)c1`?
TMEM16A inh: inactive; ANO1 activ: inactive; GRK2 aptamer HTS: inactive; NOD2 RIPK2 PPI: inactive; TLR9-MyD88 inh: inactive; TLR4-MyD88 BLA: inactive

Results for COc1ccc(N(C)C(=O)CCS(=O)(=O)c2cccc3nonc23)c(OC)c1 ?
TMEM16A inh: inactive; ANO1 activ: inactive; GRK2 aptamer HTS: inactive; NOD2 RIPK2 PPI: inactive; TLR9-MyD88 inh: inactive; TLR4-MyD88 BLA: inactive; GRK2 CP2: inactive; FAM quench SP: inactive

What do the screens show for `CNS(=O)(=O)c1cccc(C(=O)OCC(=O)NC2CCCC2)c1`?
TMEM16A inh: inactive; ANO1 activ: inactive; GRK2 aptamer HTS: inactive; NOD2 RIPK2 PPI: inactive; TLR9-MyD88 inh: inactive

Results for CS(=O)(=O)N(Cc1ccccc1)c1ccc(C(=O)Nc2ccccc2C(=O)O)cc1 ?
TMEM16A inh: inactive; ANO1 activ: inactive; GRK2 aptamer HTS: 51; NOD2 RIPK2 PPI: inactive; TLR9-MyD88 inh: inactive; GRK2 inh confirm: inactive; FAM quench CP1: inactive

Results for COCCNC(=O)C/C(C)=N/NC(=O)C(=O)NC1CCCCC1 ?
TMEM16A inh: inactive; ANO1 activ: inactive; GRK2 aptamer HTS: 57; NOD2 RIPK2 PPI: inactive; TLR9-MyD88 inh: inactive; TLR4-MyD88 BLA: inactive; GRK2 inh confirm: 86; Aptamer quench: inactive; FAM quench CP1: inactive

How did CCOC(=O)C1(C)CCN1C(=O)c1cc(F)ccc1C (stereo unspecified) do in these assays?
NOD2 RIPK2 PPI: inactive

What do the screens show for `CCCNC(=O)C(Cc1ccccc1F)NC(=O)c1ccccn1` (stereo unspecified)?
ANO1 activ: inactive; GRK2 aptamer HTS: 86; NOD2 RIPK2 PPI: inactive; TLR9-MyD88 inh: inactive; GRK2 inh confirm: inactive; FAM quench CP1: inactive; GRK2 CP2: inactive; FAM quench SP: inactive

How did CCOC(=O)c1c(-c2ccc(F)cc2)csc1NC(=O)C1CC=CCC1C(=O)O (stereo unspecified) do in these assays?
TMEM16A inh: inactive; ANO1 activ: inactive; GRK2 aptamer HTS: 95; NOD2 RIPK2 PPI: inactive; TLR9-MyD88 inh: inactive; TLR4-MyD88 BLA: inactive; GRK2 inh confirm: inactive; FAM quench CP1: inactive

Results for CCC(/C=C1\Sc2ccc(OC)cc2N1CC)=C\c1sc2ccc(OC)cc2[n+]1CCCS(=O)(=O)[O-] ?
TMEM16A inh: inactive; ANO1 activ: inactive; GRK2 aptamer HTS: 91; NOD2 RIPK2 PPI: inactive; TLR9-MyD88 inh: inactive; TLR4-MyD88 BLA: inactive; GRK2 inh confirm: 85; Aptamer quench: inactive; FAM quench CP1: inactive

Screening results from PubChem BioAssay.
